# Compound activity from PubChem BioAssay.
# The list is not random: actives were taken first. Their share in the collection is about 3.3%.
# USP1 inh – inhibitors of human USP1/UAF1 deubiquitinase; recombinant USP1/UAF1, Ub-Rhodamine cleavage fluorescence; Potency, µM (highest dose often 57.1 µM), for the others: at the highest dose activity change, negative = inhibition, hits mostly inhibitors; 390,000 compounds, 0.23% hits; AID 743255; also: potency is read from the fitted curve at half-maximal effect; % is scaled to controls: 0 for no effect and ±100 for the full control effect; nearly all actives have a fitted effect of over 60% in size
#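 USP1/UAF1 complex (1 nM) preincubated 15 min at room temperature with compound, then Ub-Rho substrate (150 nM final) added. Kinetic fluorescence at 480/540 nm over 6 reads at 60 s intervals; 50 mM HEPES pH 7.8, 0.5 mM EDTA, 0.1 mg/ml BSA, 1 mM TCEP, 0.01% Tween-20.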
# PI5P4K alpha inh – inhibitors of human PI5P4K alpha. PI5P4Kalpha enzyme, ADP-Glo luminescence, 60 min; stronger effect = lower value. 330,000 compounds, 1.2% hits. max response, %; active = max response of -50% or lower; inconclusive = between -30% and -50%; inactive = -30% or higher; also: value at the top dose of about 77 µM; % is scaled to controls: 0 for no effect and ±100 for the full control effect
#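 Human PI5P4Kalpha with substrate in 0.038 M HEPES pH 7.4, 0.28 mM EGTA, 0.1% CHAPS, 5% DMSO; reaction started with 5 microM ATP (final), 60 min at room temperature. ADP formed read by ADP-Glo luminescence.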
# PLK1 PBD inh – PLK1 (human) polo-box domain binding inhibition; P53350; Plk1 PBD binding of FITC phosphopeptide, fluorescence polarization; Potency, µM, for the others: max response, negative = inhibition, hits mostly inhibitors; 360,000 compounds, 2.8% hits; AID 720504; also: potency is read from the fitted curve at half-maximal effect; series mostly up to about 57 µM; % is scaled to controls: 0 for no effect and ±100 for the full control effect; nearly all actives have a fitted effect of over 65% in size
# Target sequence (P53350 whole entry, looked up, the tested form may be a part): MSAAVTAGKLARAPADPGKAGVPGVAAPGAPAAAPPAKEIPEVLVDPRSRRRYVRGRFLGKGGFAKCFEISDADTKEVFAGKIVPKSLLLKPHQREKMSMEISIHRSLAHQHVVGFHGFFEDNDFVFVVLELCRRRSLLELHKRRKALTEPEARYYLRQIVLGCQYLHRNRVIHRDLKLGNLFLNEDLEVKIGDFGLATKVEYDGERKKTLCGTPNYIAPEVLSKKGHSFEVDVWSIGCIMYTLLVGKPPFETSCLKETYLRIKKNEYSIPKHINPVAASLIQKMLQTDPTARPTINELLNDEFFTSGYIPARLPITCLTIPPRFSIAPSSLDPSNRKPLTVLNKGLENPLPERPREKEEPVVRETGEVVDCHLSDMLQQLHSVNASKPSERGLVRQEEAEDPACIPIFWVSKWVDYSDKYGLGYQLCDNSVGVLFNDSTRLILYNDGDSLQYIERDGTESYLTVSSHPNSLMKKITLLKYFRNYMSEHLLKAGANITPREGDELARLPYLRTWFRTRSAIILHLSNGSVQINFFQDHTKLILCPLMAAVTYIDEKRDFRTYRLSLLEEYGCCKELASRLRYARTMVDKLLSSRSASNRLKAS
# WRN helicase inh-1 – inhibitors of human WRN helicase. 360,000 compounds, 0.46% hits. Potency, µM (doses to about 114 µM), inactives show at the highest dose activity change, negative = inhibition, actives largely listed as inhibitors. WRN helicase unwinding, fluorescent forked duplex, kinetic; also: potency is read from the fitted curve at half-maximal effect; % is scaled to controls: 0 for no effect and ±100 for the full control effect; nearly all actives have a fitted effect of over 55% in size
#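 Kinetic red-fluorescence monitoring (525/598 nm) tracks WRN helicase activity after 100 nM fluorophore-quencher forked duplex and 2 mM ATP are added to 20 nM enzyme pretreated 15 min at room temperature with compound.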
# USP2a inh – inhibitors of human ubiquitin-specific protease USP2a; 330,000 compounds, 0.01% hits; O75604; Potency, µM (series often up to 38.3 µM), without a hit: at the highest dose activity change, negative = inhibition, actives largely listed as inhibitors; USP2 core, Ub-CHOP2 coupled fluorogenic reporter, 485/531; AID 463254;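 also: potency is read from the fitted curve at half-maximal effect; plate controls were DMSO wells for no effect and full inhibition by NEM control for full effect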
#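 Cell-free coupled assay: 10nM USP2 core preincubated 30min RT with compound in Tris-HCl pH 8.0/CaCl2/CHAPS buffer, then 25nM Ub-CHOP2 and 25nM reporter substrate; fluorescence (Ex 485/Em 531) read after 60min RT, normalized to NEM inhibition, concentration-response curves fitted.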
# WRN helicase inh-2 – confirmation of human WRN helicase inhibitors; WRN helicase DNA unwinding, fluorescence kinetic; shares compounds with WRN helicase inh-1; 610 compounds, 63% hits; AID 720497; Potency, µM (titrated, usually from 57.1 µM), inactives show at the top dose activity, negative = inhibition, actives largely listed as inhibitors; also: potency is read from the fitted curve at half-maximal effect; nearly all actives have a fitted effect of over 65% in size
# TO displacement – counter-screen for WRN helicase inhibitors: DNA binding | AID 720499 | 610 compounds, 10% hits | thiazole orange DNA binding displacement, fluorescence | Potency, µM (doses to about 57.1 µM), inactives show at the top dose activity change, negative = inhibition, hits mostly inhibitors | shares compounds with WRN helicase inh-1;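 also: drop in dye fluorescence marks compound binding to DNA; potency is read from the fitted curve at half-maximal effect; % is scaled to controls: 0 for no effect and ±100 for the full control effect; nearly all actives have a fitted effect of over 60% in size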
# BLM counter – counter-screen for WRN helicase inhibitors: human BLM helicase inhibition | shares compounds with WRN helicase inh-1 | Recombinant BLM helicase DNA unwinding, red fluorescence | Potency, µM (doses to about 57.1 µM), for inactives: top-dose activity change, negative = inhibition, usual class: inhibitors | 610 compounds, 60% hits; also: potency is read from the fitted curve at half-maximal effect; nearly all actives have a fitted effect of over 60% in size
# ADP-Glo counter – ADP-Glo luciferase interference, PI5P4K counter-screen; shares compounds with PI5P4K alpha inh; ADP-Glo detection counter-screen, luciferase luminescence, no enzyme; Potency, µM (highest dose often 76.9 µM), for inactives: top-dose activity change, negative = inhibition, hits mostly inhibitors; 1,100 tested, under 10 active
# Active calls of the source: *; ? = inconclusive; . = not tested or not shown; [ ] = remark or other dose. Unless noted, calls follow the shape of the dose curve; as a rule, active = well fitted curve in the direction sought with a large enough effect; inconclusive = small, poorly fitted or top-dose-only effect, or another doubt; inactive = no such curve, though single readings can be large; an effect the other way counts as inactive or inconclusive.
SMILES,USP1 inh,PI5P4K alpha inh,PLK1 PBD inh,WRN helicase inh-1,USP2a inh,WRN helicase inh-2,TO displacement,BLM counter,others
Cc1cc(C)c(NC(=O)Cc2ccc(-n3c(C)nc4cccnc43)cc2)c(C)c1,-17%,.,.,.,.,.,.,.,
COc1cc(/C=C(/C#N)C(=O)Nc2ccccc2)ccc1OCc1ccc(C(=O)O)cc1,?,1,?,-14%[11.6 µM],1%,.,.,.,
COc1ccc(NC(=O)CSc2nc(-c3ccco3)nc3cc(=O)[nH]n23)cc1Cl,-17%,-56*,19µM*,-8%[11.6 µM],2%,.,.,.,ADP-Glo counter=-3%
Cc1oc2c(c(C)cc3oc(=O)c(CC(=O)NCCc4ccccc4)c(C)c32)c1C,15%,.,.,.,.,.,.,.,
Cc1c2cnn(-c3ccccc3)c(=O)c2c(C)n1CC(=O)NCc1ccccc1Br,-11%,.,.,.,.,.,.,.,
Cc1n[nH]c(=S)n(NC(=O)CC(=O)Nn2c(=S)[nH]nc(C)c2=O)c1=O,-10%,10,3%,2%,5%,.,.,.,
COc1cccc(C2=NOC(C(=O)NCc3ccccn3)C2)c1 (stereo unspecified),3%,.,0%,-6%,0%,.,.,.,
CCOC(=O)Cc1csc(NS(=O)(=O)c2ccc(Cl)cc2)n1,-20%,5,2%,-15%,3%,.,.,.,
Cc1nc(N2CCN(Cc3ccc4c(c3)OCO4)CC2)[nH]c(=O)c1C,-9%,1,-1%,-5%,3%,.,.,.,
Cc1ncc(CO)c(/C=N/NC(=S)Nc2ccc(Cl)c(Cl)c2)c1O,-13%,-15,27µM*,-8%,5%,.,.,.,
COCCN=c1scc(-c2ccccc2)n1/N=C/c1c[nH]c2ccccc12,-3%,21,-14%,-12%,-6%,.,.,.,
COc1cc2c(cc1OC)-c1cc(NCc3ccccn3)nc(=O)n1CC2,-4%,-3,-20%,45µM*,-1%,-26%,-13%,-28%,
COc1ccc(S(=O)(=O)N(C(=O)c2ccco2)c2cc3sc(=O)oc3c3ccccc23)cc1,-11%,-61*,-21%,45µM*,2%,.,.,.,ADP-Glo counter=-8%
CCOC(=O)c1c(-c2ccc(F)cc2)csc1NC(=O)CN1C(=O)NC2(CCCCC2C)C1=O (stereo unspecified),-24%,20,-2%,?,2%,-7%,-5%,-12%,
Cc1ccc(-c2nn3cnnc3s2)cc1NC(=O)c1ccc(-c2cccc(Cl)c2)o1,.,.,.,.,.,?,163%,?,
COc1cc(NC(=O)Cn2cc(C(=O)c3ccc(F)cc3)c(=O)c3ccc(C)nc32)cc(OC)c1,-17%,.,.,.,.,.,.,.,
COc1ccc(CSC2=C(C#N)C(=O)NC3(CCCCC3)S2)cc1,?,?,-11%,-9%,.,.,.,.,
COc1cc(C=NNc2ccc(S(=O)(=O)Nc3ccccc3C(=O)O)cc2[N+](=O)[O-])ccc1O,?,-69*,?,79µM*,-20%,24µM*,24µM*,27µM*,
CC(C)(C)NC(=O)C(c1ccncc1)n1c(=O)c(-c2ccco2)nc2ccccc21 (stereo unspecified),.,-18,-12%,7%,.,.,.,.,
CSc1nc(SCCO)c2sc3nc(-c4ccco4)c4c(c3c2n1)CC(C)(C)OC4,-32%,.,-20%,50µM*,10µM*,7.6µM*,15µM*,2.2µM*,
O=C(Nc1nnc(-c2ccc(F)cc2)s1)c1ccco1,-21%,1,-3%,0%,1%,.,.,.,
O=C(O)CN1C(=O)N/C(=C\c2cccn2-c2ccc(P(=O)(O)O)cc2)C1=O,.,.,.,.,0%,.,.,.,
NS(=O)(=O)c1ccc(CCNC(=O)c2ccc3nccnc3c2)cc1,6%,-68*,-24%,32µM*,6%,17µM*,?,7.6µM*,ADP-Glo counter=1%
CCCN1C(=O)/C(=C/C=C2\N(CC)c3ccccc3C2(C)C)SC1=S,75%,4,0%,19µM*,11%,22µM*,477%,22µM*,
Cc1cc(NC(=O)CSc2cn(CCNC(=O)c3ccccc3)c3ccccc23)no1,-19%,-76*,?,32µM*,3%,12µM*,-14%,3.4µM*,ADP-Glo counter=0%
SMILES,USP1 inh,PI5P4K alpha inh,PLK1 PBD inh,WRN helicase inh-1,USP2a inh,WRN helicase inh-2,TO displacement,BLM counter,others
O=C(NCCCN1CCOCC1)c1sc2cc([N+](=O)[O-])ccc2c1Cl,-15%,-68*,1.1µM*,28µM*,4%,-12%,-15%,?,ADP-Glo counter=-1%
Cc1ccc(-c2csc(NS(=O)(=O)c3cccc(F)c3)n2)o1,-12%,-68*,24µM*,32µM*,0%,24µM*,-29%,?,ADP-Glo counter=2%
CCc1ccc2c(c1)C(NC(C)=O)C(=O)N2CCN1CCOCC1 (stereo unspecified),-5%,2,-6%,45µM*,-1%,?,-5%,19µM*,
O=S(=O)(Nc1nc2c(s1)CCCC2)c1ccc2ccccc2c1,-20%,-11,?,-9%,-5%,.,.,.,
COCCN(C(=O)COC(=O)c1cc2c(s1)CCC2)c1c(N)n(Cc2ccccc2)c(=O)[nH]c1=O,?,-87*,9.5µM*,8.9µM*,0%,2.2µM*,?,0.43µM*,ADP-Glo counter=0%
CC(C)Oc1ccc(CNS(=O)(=O)c2ccc(-c3cc(C(F)(F)F)on3)s2)cc1,-26%,.,.,.,.,.,.,.,
CCc1nnc(NC(=O)c2cc(-c3ccc(C)o3)nc3ccccc23)s1,5%,-55*,?,?,3%,?,-13%,-5%,ADP-Glo counter=5%
O=C1C(Cl)=C(NCCc2ccccc2)C(=O)c2ccccc21,?,-85*,2.7µM*,28µM*,.,?,-20%,17µM*,
